Measurements: PubChem BioAssay (Tox21)
Inconclusive results are not listed. Active and inactive are the calls of the source. Unless noted, the call rests on the fitted dose curve; in most records, active means well fitted curve in the direction sought with a large enough effect in the repeat runs; inconclusive means weak or mixed curves; inactive means no such curve, though single readings can be large; an effect the other way counts as inactive or inconclusive.

Experiments:
[1] = qHTS assay to identify small molecule agonists of the peroxisome proliferator-activated receptor delta (PPARd) signaling pathway - cell viability counter screen (AID 743211); further: nearly all actives have a fitted effect of over 55% in size
Summary of the method: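 Tox21 library compounds, delivered in DMSO, were incubated 17 h with PPARd-bla HEK293H cells; cytotoxicity was taken from CellTiter-Glo luminescence read 30 min after reagent addition.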

[2] = qHTS assay to identify small molecule antagonists of the peroxisome proliferator-activated receptor delta (PPARd) signaling pathway - cell viability counter screen (AID 743213); further: nearly all actives have a fitted effect of over 50% in size
Summary of the method: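 Cytotoxicity counter screen: CellTiter-Glo luminescence read 30 min after addition, in the same wells as the reporter assay. There, PPARd UAS-bla HEK293H cells (3000/well) were treated 17 h at 37 C with compound and 300 nM L165041.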

[3] = qHTS assay to identify small molecule agonists of the farnesoid-X-receptor (FXR) signaling pathway - cell viability counter screen (AID 743218); further: nearly all actives have a fitted effect of over 45% in size
Summary of the method: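 Luminescence from CellTiter-Glo, read after 30 min at RT, reports viability of GeneBLAzer FXR-UAS-bla HEK 293T cells treated 16 h with compounds in the wells used for the beta-lactamase reporter.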

[4] = qHTS assay to identify small molecule antagonists of the farnesoid-X-receptor (FXR) signaling pathway - cell viability counter screen (AID 743221; active means well fitted cell-killing curve with a large enough effect in the repeat runs, not every such curve was filed as active; further: nearly all actives have a fitted effect of over 50% in size)
Summary of the method: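 Cytotoxicity is taken from ATP luminescence (CellTiter-Glo, 30 min, room temperature) in FXR-bla HEK 293T cells previously incubated 16 h at 37 C with compound and chenodeoxycholic acid at 50 uM final.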

[5] = molecular target: Vitamin D3 receptor (Homo sapiens) (UniProt P11473); assay: qHTS assay to identify small molecule agonists of the vitamin D receptor (VDR) signaling pathway (AID 743222; calls by dose curve)
Summary of the method: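 Beta-lactamase reporter readout (LiveBLAzer B/G FRET, 2 h RT) in VDR-bla cells after 16 h compound treatment at 37C, 5% CO2; cells pre-incubated 4 h before pin transfer of DMSO solutions.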

[6] = molecular target: Vitamin D3 receptor (Homo sapiens) (UniProt P11473); assay: qHTS assay to identify small molecule antagonists of the vitamin D receptor (VDR) signaling pathway (AID 743223; active means well fitted inhibition curve with a large enough effect in the signal ratio in the repeat runs, not every such curve was filed as active; the % refers to the signal ratio)
Summary of the method: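 Quantitative HTS in VDR-bla reporter cells stimulated with 1alpha,25-dihydroxyvitamin D3, 3 nM final. Compound exposure 16 h, 37C, 5% CO2. Read-out: beta-lactamase FRET substrate fluorescence, 2 h RT.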

[7] = molecular target: Peroxisome proliferator-activated receptor delta (Homo sapiens) (UniProt Q03181); assay: qHTS assay to identify small molecule antagonists of the peroxisome proliferator-activated receptor delta (PPARd) signaling pathway (AID 743215; active means well fitted inhibition curve with a large enough effect in the signal ratio in the repeat runs, not every such curve was filed as active; the % refers to the signal ratio;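 further: cells stimulated with agonist L165041 at 300 nM final during compound exposure; series mostly up to about 62 µM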)
Summary of the method: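 HEK293H GeneBLAzer PPARd UAS-bla reporter cells; cpd + L165041 300 nM final, 17 h 37 C; LiveBLAzer B/G FRET substrate 2 h RT; fluorescence intensity read-out. Antagonist mode.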

[8] = molecular target: Peroxisome proliferator-activated receptor delta (Homo sapiens) (UniProt Q03181); assay: qHTS assay to identify small molecule agonists of the peroxisome proliferator-activated receptor delta (PPARd) signaling pathway (AID 743212; calls by dose curve)
Summary of the method: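 Tox21 library screened in GeneBLAzer PPARd UAS-bla HEK293H cells. After compound treatment at 37 C, a FRET-based beta-lactamase substrate was applied for 2 h and fluorescence recorded.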

[9] = molecular target: Bile acid receptor (Homo sapiens) (UniProt Q96RI1); assay: qHTS assay to identify small molecule antagonists of the farnesoid-X-receptor (FXR) signaling pathway (AID 743217; active means well fitted inhibition curve with a large enough effect in the signal ratio in the repeat runs, not every such curve was filed as active; the % refers to the signal ratio)
Summary of the method: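 Read-out: beta-lactamase FRET fluorescence (LiveBLAzer B/G substrate, 2 h, room temperature) in GeneBLAzer FXR-UAS-bla HEK 293T cells. Compounds were co-dosed with 50 uM chenodeoxycholic acid (final) and incubated 16 h at 37 °C.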

[10] = molecular target: Bile acid receptor (Homo sapiens) (UniProt Q96RI1); assay: qHTS assay to identify small molecule agonists of the farnesoid-X-receptor (FXR) signaling pathway (AID 743220; active means well fitted activation curve with a large enough effect in the signal ratio in the repeat runs, not every such curve was filed as active; the % refers to the signal ratio)
Summary of the method: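 FXR-UAS-bla HEK 293T cells carrying a UAS-driven beta-lactamase reporter were plated for 5 h at 37C/5% CO2, then exposed to DMSO-dissolved Tox21 10K compounds for 16 h at 37C. A LiveBLAzer B/G FRET substrate was loaded for 2 h at room temperature before fluorescence reading.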
On the % scale 0 is the no-effect control and ±100 the full control effect.

Chain of Peroxisome proliferator-activated receptor delta (Homo sapiens) (Q03181 whole entry, looked up): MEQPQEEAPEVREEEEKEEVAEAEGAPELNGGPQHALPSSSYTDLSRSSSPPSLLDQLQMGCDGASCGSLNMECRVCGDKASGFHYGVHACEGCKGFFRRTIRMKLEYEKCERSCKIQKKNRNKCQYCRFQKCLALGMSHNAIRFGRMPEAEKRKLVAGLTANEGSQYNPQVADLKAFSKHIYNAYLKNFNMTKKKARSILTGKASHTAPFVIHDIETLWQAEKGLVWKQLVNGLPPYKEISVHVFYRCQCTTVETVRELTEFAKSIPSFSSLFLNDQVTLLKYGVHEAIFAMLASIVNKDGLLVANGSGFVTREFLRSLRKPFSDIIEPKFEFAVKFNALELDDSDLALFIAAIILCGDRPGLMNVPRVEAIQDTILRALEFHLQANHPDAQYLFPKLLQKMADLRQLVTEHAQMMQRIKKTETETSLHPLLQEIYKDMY
Chain of Vitamin D3 receptor (Homo sapiens) (P11473 whole entry, looked up): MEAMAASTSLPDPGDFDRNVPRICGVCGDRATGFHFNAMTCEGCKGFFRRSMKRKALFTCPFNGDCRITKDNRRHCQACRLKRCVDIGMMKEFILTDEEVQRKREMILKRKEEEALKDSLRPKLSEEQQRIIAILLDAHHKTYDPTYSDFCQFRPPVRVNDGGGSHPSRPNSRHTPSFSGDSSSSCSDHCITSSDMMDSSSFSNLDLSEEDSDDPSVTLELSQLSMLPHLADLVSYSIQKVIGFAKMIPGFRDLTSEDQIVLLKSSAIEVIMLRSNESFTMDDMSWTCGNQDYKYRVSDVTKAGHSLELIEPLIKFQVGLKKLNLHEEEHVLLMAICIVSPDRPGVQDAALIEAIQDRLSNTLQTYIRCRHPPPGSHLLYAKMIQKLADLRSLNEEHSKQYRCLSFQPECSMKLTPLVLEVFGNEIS
Chain of Bile acid receptor (Homo sapiens) (Q96RI1 whole entry, looked up): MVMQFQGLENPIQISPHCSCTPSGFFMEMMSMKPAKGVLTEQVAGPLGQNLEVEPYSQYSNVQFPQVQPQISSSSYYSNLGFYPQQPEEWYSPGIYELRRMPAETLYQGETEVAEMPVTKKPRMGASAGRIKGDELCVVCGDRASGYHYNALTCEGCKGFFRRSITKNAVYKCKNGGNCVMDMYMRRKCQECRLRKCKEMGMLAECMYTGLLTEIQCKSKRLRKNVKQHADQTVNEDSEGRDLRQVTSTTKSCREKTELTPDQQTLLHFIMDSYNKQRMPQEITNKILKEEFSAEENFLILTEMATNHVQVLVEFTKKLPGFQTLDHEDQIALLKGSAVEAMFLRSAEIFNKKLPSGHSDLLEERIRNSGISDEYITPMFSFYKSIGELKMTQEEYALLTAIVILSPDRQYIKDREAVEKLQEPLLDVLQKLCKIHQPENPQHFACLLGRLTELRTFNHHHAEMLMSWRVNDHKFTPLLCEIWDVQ

C=CC(=O)OCCC(=O)O
inactive: outcome [1] | outcome [2] | outcome [3] | outcome [4] | outcome [5] | outcome [6]

COc1ccccc1OCC(O)CO (stereo unspecified)
inactive: outcome [1] | outcome [2] | outcome [7] | outcome [3] | outcome [4] | outcome [5] | outcome [6]

NCCNCCN
inactive: outcome [1] | outcome [2] | outcome [7] | outcome [3] | outcome [4] | outcome [5] | outcome [6]

CC(CCO)CC(C)(C)C (stereo unspecified)
inactive: outcome [1] | outcome [2] | outcome [3] | outcome [4] | outcome [5]

CC(O)CC(C)(C)O (stereo unspecified)
inactive: outcome [1] | outcome [2] | outcome [3] | outcome [4] | outcome [5] | outcome [6]

CC(=O)OCCOC(C)=O
inactive: outcome [1] | outcome [2] | outcome [3] | outcome [4] | outcome [5] | outcome [6]

CSc1ccc(Cl)cc1
inactive: Potency [8] | outcome [2] | outcome [7] | outcome [9] | outcome [3] | outcome [10] | outcome [4] | outcome [5] | outcome [6]

OCc1ccccc1
inactive: outcome [1] | outcome [2] | outcome [3] | outcome [4] | outcome [5] | outcome [6]

CCNC(=S)NCC
inactive: outcome [1] | outcome [2] | outcome [7] | outcome [3] | outcome [4] | outcome [5] | outcome [6]

CCCCCCO
inactive: outcome [1] | outcome [2] | outcome [3] | outcome [4] | outcome [5] | outcome [6]

CC(C)(Oc1ccc(CCNC(=O)c2ccc(Cl)cc2)cc1)C(=O)O
inactive: outcome [1] | outcome [2] | outcome [7] | outcome [9] | outcome [3] | outcome [4] | outcome [5] | outcome [6]

O=C(O)/C=C/C(=O)O
inactive: outcome [1] | outcome [2] | outcome [7] | outcome [3] | outcome [4] | outcome [5] | outcome [6]

CC(C)c1cccc(C(C)C)c1
inactive: outcome [1] | outcome [2] | outcome [7] | outcome [9] | outcome [3] | outcome [4] | outcome [5] | outcome [6]

NCCN1CCNCC1
inactive: outcome [1] | outcome [2] | outcome [7] | outcome [3] | outcome [4] | outcome [5] | outcome [6]

O=C1CCCC1
inactive: outcome [1] | outcome [2] | outcome [3] | outcome [4] | outcome [5] | outcome [6]

O=C(O)CCCCCCCCC(=O)O
inactive: Potency [8] | outcome [2] | outcome [7] | outcome [9] | outcome [3] | outcome [10] | outcome [4] | outcome [5] | outcome [6]

CCCCCC(=O)O
inactive: outcome [1] | outcome [2] | outcome [7] | outcome [3] | outcome [4] | outcome [5] | outcome [6]

CCNc1cccc(C)c1
inactive: outcome [1] | outcome [2] | outcome [7] | outcome [3] | outcome [4] | outcome [5] | outcome [6]

CCc1ccccc1CC
inactive: outcome [1] | viability change, negative = cytotoxic [2] -6.24% [at 13.7 µM] | viability change, negative = cytotoxic [3] 18.7% [at 13.2 µM] | outcome [4]

C=C(C)[C@H]1CC=C(C)C(=O)C1
inactive: outcome [1] | outcome [2] | outcome [3] | outcome [4] | outcome [5] | outcome [6]

C[C@]12CC[C@@H]3c4ccc(O)cc4CC[C@H]3[C@@H]1C[C@@H](O)[C@@H]2O
inactive: outcome [1] | outcome [2] | outcome [7] | outcome [3] | outcome [4] | outcome [5] | outcome [6]

O=S(=O)(O)c1ccccc1
inactive: outcome [1] | outcome [2] | outcome [9] | outcome [3] | outcome [4] | outcome [5]

CC1(C)OC[C@@H]2O[C@@]3(C(=O)O)OC(C)(C)O[C@H]3[C@@H]2O1
inactive: outcome [1] | outcome [2] | outcome [3] | outcome [4] | outcome [5] | outcome [6]

COc1ccc(C)cc1N
inactive: Potency [8] | outcome [2] | outcome [7] | outcome [3] | outcome [4] | outcome [5] | outcome [6]

C=CC[N+](C)(C)CC=C
inactive: outcome [2] | outcome [7] | outcome [3] | outcome [4] | outcome [5] | outcome [6]

CN/C(=C\[N+](=O)[O-])NCCSCc1csc(CN(C)C)n1
inactive: Potency [8] | outcome [2] | outcome [7] | outcome [3] | outcome [4]

COc1cc(OC)c(C(=O)CCCN2CCCC2)c(OC)c1
inactive: outcome [2] | outcome [7] | outcome [3] | outcome [4] | outcome [5] | outcome [6]

NCCCCCCN
inactive: Potency [8] | outcome [2] | outcome [7] | outcome [3] | outcome [4] | outcome [5] | outcome [6]

O=S(=O)(O)c1ccc(N=Nc2c(O)ccc3cc(S(=O)(=O)O)ccc23)cc1
inactive: Potency [8] | outcome [2] | outcome [7] | outcome [9] | outcome [3] | outcome [4] | outcome [5] | outcome [6]

CC1(C)NC(=O)NC1=O
inactive: Potency [8] | outcome [2] | outcome [7] | outcome [3] | outcome [4] | outcome [5] | outcome [6]

CCCCC(C=O)CC (stereo unspecified)
inactive: Potency [8] | outcome [2] | outcome [7] | outcome [9] | outcome [3] | outcome [4] | outcome [5]

CNC(=O)Oc1ccc2c(c1)[C@]1(C)CCN(C)[C@@H]1N2C
inactive: Potency [8] | outcome [2] | outcome [7] | outcome [9] | outcome [3] | outcome [4] | outcome [5] | outcome [6]

O=C(O)Cn1c(=O)n(Cc2ccc(Br)cc2F)c(=O)c2ccc(Cl)cc21
inactive: outcome [2] | outcome [9] | outcome [3] | outcome [4] | outcome [5]

CCO[Si](CCC#N)(OCC)OCC
inactive: outcome [2] | outcome [9] | outcome [3] | outcome [4]

CN(C)c1ccc(Cc2ccc(N(C)C)cc2)cc1
inactive: outcome [2] | outcome [7] | outcome [9] | outcome [3] | outcome [4] | outcome [5] | outcome [6]

c1ccc(Oc2ccccc2)cc1
inactive: Potency [8] | outcome [2] | outcome [7] | outcome [9] | outcome [3] | outcome [4] | outcome [5] | outcome [6]

C=CC(C)CCCC(C)(C)O (stereo unspecified)
inactive: Potency [8] | outcome [2] | outcome [7] | outcome [3] | outcome [4] | outcome [5] | outcome [6]

Cc1ccc2ncccc2c1
inactive: Potency [8] | outcome [2] | outcome [7] | outcome [3] | outcome [4]

CC(=O)Oc1ccc(C)cc1
inactive: outcome [2] | outcome [7] | outcome [3] | outcome [4]

CCCCCCCCCCCC(=O)OC
inactive: outcome [2] | outcome [7] | outcome [9] | outcome [3] | outcome [4] | outcome [5] | outcome [6]

CCCCCCCCCCO
inactive: outcome [2] | outcome [9] | outcome [3] | outcome [4] | outcome [5]

CCCCCCCCCCCCCCCCO
inactive: outcome [2] | outcome [7] | outcome [3] | outcome [4] | outcome [5] | outcome [6]

c1ccc2c(c1)Cc1ccccc1-2
inactive: outcome [2] | outcome [9] | outcome [3] | outcome [4] | outcome [5] | outcome [6]

COCCCN
inactive: outcome [2] | outcome [7] | outcome [3] | outcome [4] | outcome [5]

COC(=O)c1cccnc1
inactive: Potency [8] | outcome [2] | outcome [7] | outcome [3] | outcome [4] | outcome [5] | outcome [6]

Cc1ccc(S(=O)(=O)N=C=O)cc1
inactive: outcome [2] | outcome [7] | outcome [3] | outcome [4] | outcome [5] | outcome [6]

N[C@H](Cc1c[nH]c2ccccc12)C(=O)O
inactive: outcome [2] | outcome [7] | outcome [3] | outcome [4] | outcome [5] | outcome [6]

CC(=O)OCc1ccco1
inactive: Potency [8] | outcome [2] | outcome [7] | outcome [3] | outcome [4] | outcome [5] | outcome [6]

CC(=O)CC(C)(C)O
inactive: Potency [8] | outcome [2] | outcome [7] | outcome [9] | outcome [3] | outcome [5] | outcome [6]

COc1ccc(OC)cc1
inactive: Potency [8] | outcome [2] | outcome [7] | outcome [3] | outcome [4] | outcome [5] | outcome [6]

O=c1[nH]cnc2[nH]ncc12
inactive: Potency [8] | outcome [2] | outcome [7] | outcome [3] | outcome [4] | outcome [5] | outcome [6]

Nc1nc(N)nc(-c2ccccc2)n1
inactive: outcome [2] | outcome [7] | outcome [3] | outcome [4]

CC(C)(C#N)c1cc(Cn2cncn2)cc(C(C)(C)C#N)c1
inactive: outcome [2] | outcome [9] | outcome [3] | outcome [4] | outcome [5] | outcome [6]

CCCCCCCCCCCCCCCC(=O)OC(C)C
inactive: Potency [8] | outcome [2] | outcome [7] | outcome [3] | outcome [4] | outcome [5] | outcome [6]

Brc1ccc(Br)c(Br)c1
inactive: outcome [2] | outcome [3] | outcome [4] | outcome [5] | outcome [6]

O=C(O)c1ccc(S(=O)(=O)N(Cl)Cl)cc1
inactive: outcome [2] | outcome [9] | outcome [3] | outcome [4] | outcome [5] | outcome [6]

C=Cc1ccc(C)cc1
inactive: Potency [8] | outcome [2] | outcome [7] | outcome [3] | outcome [4] | outcome [5] | outcome [6]

Clc1ccccn1
inactive: outcome [2] | outcome [7] | outcome [9] | outcome [3] | outcome [4] | outcome [5] | outcome [6]

O=C1C(c2[nH]c3ccccc3c2O)=Nc2ccccc21
inactive: Potency [8] | outcome [2] | outcome [7] | outcome [9] | outcome [3] | outcome [4]

CCOC(=O)c1ccc(N)cc1
inactive: outcome [2] | outcome [9] | outcome [3] | outcome [10] | outcome [4] | outcome [5] | outcome [6]

CC(C)OC(=O)COc1ccc(Cl)cc1Cl
inactive: Potency [8] | outcome [2] | outcome [7] | outcome [9] | outcome [3] | outcome [4]
